Screening data deposited in PubChem BioAssay by Broad Institute.
Wnt act – activates Wnt/beta-catenin signaling in a reporter cell assay. activator, plate reader. activation, % at 9.35 µM. 300,000 tested, 1.2% active. AID 743398; in the data active = activation above about 30%, passing the limit was not always enough; inconclusive = no clear call, values can overlap the other calls;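 also: 0% = neutral control wells and 100% = positive control wells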
PfHsp90 set2 – reduces growth (ATP signal) of yeast expressing P. falciparum Hsp90; S. cerevisiae expressing PfHsp90, BacTiter-Glo ATP, 48 h; yeast lacking PDR1 and PDR3 efflux regulators; inhibition, % at 9.4 µM; 310,000 tested, 0.32% active; AID 504621;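 active = every replicate shows inhibition above about 80%, whatever the replicate mean, limit read from the data; inconclusive = mean inhibition reaches the set limit but some replicate falls short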;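 also: 0% = DMSO neutral controls and 100% = 20 µM radicicol positive controls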
N-glyco inh – blocks N-linked glycosylation in D54 reporter cells | 360,000 tested, 0.23% active | AID 588692 | reporter increase, % at 12.5 µM | D54 ERlucT glycosylation luciferase reporter, 24 h; percent of 100 nM tunicamycin response;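 active = mean luciferase reporter signal, scaled so untreated is 0 and the glycosylation-blocking control 100, at or above a set limit in every replicate; inconclusive = mean reaches the limit but not every replicate does; inactive = mean below the limit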;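 also: luciferase carries N-glycosylation sites so blocking glycosylation raises the light; 0% = median of neutral control wells and 100% = median of 100 nM tunicamycin wells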
MITF TRPM1 HTS – MITF TRPM1 promoter activation in melanoma cells | SK-MEL-5 TRPM1-promoter luciferase, 24 h; % of positive control, neutral wells = 0 | activation, % at 12.5 µM | 300,000 tested, 0.75% active | AID 588334;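 active = mean activation of at least 80% with every replicate also reaching 80%; inconclusive = mean reaches 80% but some replicate falls short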;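 also: 0% = neutral control wells and 100% = parthenolide positive control wells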
NSD2 inh – blocks human histone methyltransferase NSD2; O96028; inhibition, % at 12.5 µM; 310,000 tested, 0.54% active; AID 743445; NSD2 peptide methylation, AlphaScreen, 120 min; in the data active = inhibition above about 50%
MITF TRPM1 inh – reduces MITF-dependent TRPM1 promoter luciferase signal | inhibition, % at 12.5 µM | SK-MEL-5 TRPM1 promoter luciferase, 24 h | 330,000 tested, 0.83% active;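 active = mean inhibition across replicates of 60% or more, whatever share of single replicates reaches that level; inconclusive = some that reach 60%, reason not given; inactive = mean inhibition across replicates below 60%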
AlphaScreen art – counter-screen for NSD2 inhibitors: AlphaScreen artifacts; AlphaScreen artifact counterscreen, preloaded methylated H4 peptide; AC35, µM (titrated, usually from 10 µM), for inactives: at the top dose activity change, negative = signal loss; 1,500 tested, 9.4% active; shares compounds with NSD2 inh; call rule not given here
* marks the source's active call; other numbers are inactive results; ? = inconclusive; . = no result given. The list is not random: actives were taken first. Their share in the collection is about 2.9%.

SMILES	Wnt act	PfHsp90 set2	N-glyco inh	MITF TRPM1 HTS	NSD2 inh	MITF TRPM1 inh	AlphaScreen art
COc1ccc(C(=O)Nc2nc3ccccc3[nH]2)cc1	15	31	-18	-44	1	44	.
COC(=O)c1c([N+](=O)[O-])c(OC)c(OC)c(OC)c1[N+](=O)[O-]	0	-58	-1	5	0	-2	.
CCC1=NN2C(=N)/C(=C\c3ccc(SCc4ccco4)o3)C(=O)N=C2S1	1	-51	0	9	103*	-9	-7%
CC1CCCN(C(=O)COC(=O)c2ccc(=O)n(Cc3ccccc3)n2)C1 (stereo unspecified)	-2	26	0	5	0	-2	.
O=C1CCCC(O)=C1N=Nc1cccc(C(=O)O)c1	10	15	0	-8	69*	6	-2%
O=C(COC(=O)c1ccc([N+](=O)[O-])s1)NC(=O)NCc1ccccc1	-4	2	3	-1	2	3	.
Cc1cc2ccccn2c1C(=O)c1ccncc1	4	-12	0	1	7	-1	.
Cc1cccc(C(=O)Nc2cccc(-c3cnc4ccccc4n3)c2)c1	.	-15	1	9	57*	-10	-2%
O=C(NNC(=O)c1cccs1)c1ccc(Cl)c([N+](=O)[O-])c1	2	28	1	-11	54*	11	-6%
CN(C)CCN1CC(O)=C(c2nc3ccccc3s2)C1=N	-1	-1	-3	4	13	-6	.
CC(=O)c1ccc(NC(=O)CC2Nc3cccc4cccc(c34)NC2=O)cc1 (stereo unspecified)	-1	-3	5	-5	78*	6	-5%
Nc1[nH]c(C(=O)c2ccccc2)c(-c2ccccc2Cl)c1C(=O)NCCc1c[nH]c2ccccc12	0	.	.	.	.	.	.
Clc1cc2cccnc2c2ncccc12	-8	3	-10	-55	13	57	.
CC(CS(=O)(=O)c1ccc2c(c1)NC(=O)CS2)C(=O)NCc1ccccc1Cl (stereo unspecified)	-1	1	-3	-5	55*	7	-4%
O=C(COC(=O)c1ccc([N+](=O)[O-])s1)NCCc1ccccc1	.	-9	1	-9	58*	9	-1%
COc1cccc(CNC(=O)CSc2nnc3c(n2)[nH]c2ccccc23)c1	-3	-6	-1	-10	56*	9	3%
C[C@@H]1CCCCO[C@H](CN(C)C(=O)Cc2ccccc2)[C@@H](C)CN([C@H](C)CO)C(=O)c2cc(NC(=O)Nc3ccccc3)ccc2O1	-2	.	-3	.	.	.	.
CN(C)Cc1csc(NC(=O)Nc2cccc(Cl)c2)n1	0	.	-1	.	74*	.	-4%
CCN(CC)CCCN(Cc1cc2cc3c(cc2[nH]c1=O)OCO3)C(=S)NCc1ccco1	-1	-20	-2	8	74*	-8	-1%
Cc1onc(-c2c(Cl)cccc2Cl)c1C(=O)ONC(=O)c1cc(C(F)(F)F)cc(C(F)(F)F)c1	-1	-6	0	-2	59*	4	0%
CCOC(=O)CN(C(=O)CSc1nnnn1C)c1ccccc1	-3	.	-1	-4	-1	3	.
O=C(Cc1ccccc1F)N1CCC(n2nnc3ncccc32)CC1	.	.	.	.	-4	.	.
COc1ccc(C(=O)O)cc1S(=O)(=O)Nc1cc(S(=O)(=O)Nc2ccc(C)c(Cl)c2)ccc1Cl	.	.	.	.	2	.	.
O=C(NCc1cccnc1)c1ccc2c(c1)OCO2	-1	.	2	-2	66*	3	-3%
COc1ccc2c(c1)CCCN2C(=O)C1CCCN(S(=O)(=O)c2cccc3ccccc23)C1 (stereo unspecified)	.	.	.	.	7	.	.
SMILES	Wnt act	PfHsp90 set2	N-glyco inh	MITF TRPM1 HTS	NSD2 inh	MITF TRPM1 inh	AlphaScreen art
COc1ccc(C(=O)NC(=S)NNC(=O)CNC(=O)C2CCCCC2)cc1	1	6	1	2	1	4	.
COc1ccc(-c2ncccc2OC(=O)C23CC4CC(CC(C4)C2)C3)cc1	2	-10	3	14	-3	-18	.
COc1ccc(C2CC(c3ccc(Cl)cc3)=NN2C(C)=O)cc1 (stereo unspecified)	13	-22	-2	41	54*	-36	-4%
O=S(=O)(O)c1cc(O)c2cc(Nc3ccccc3)ccc2c1	-2	.	0	-6	105*	7	6.4µM*
O=C(Nc1ccc(F)c(Cl)c1)Nc1nnc([C@@H]2O[C@H](CO)[C@@H](O)[C@H]2O)s1	-1	.	-1	.	0	.	.
COc1ccc(-c2csc(N(CCCN(C)C)C(=O)c3ccccc3Cl)n2)cc1	-3	-2	-13	8	58*	-2	-6%
O=C(N/N=C/c1ccccc1O)c1ccncc1	-4	2	4	-14	.	15	.
CCN1CCN(C(=O)c2ccccc2NS(=O)(=O)c2ccc(Cl)cc2)CC1	3	25	0	-7	2	7	.
CC(=O)N(c1ccccc1)C1CCCC1	-1	-3	2	-3	-1	2	.
O=C(c1ccccc1)c1cc2ccccc2oc1=O	-1	4	1	29	113*	-29	0%
COc1ccc(CCC(=O)NCCOc2ccccc2Cl)cc1	16	-14	-1	.	124*	-38	-2%
COc1ccc(CNC(=O)c2nnn(-c3cccc(C(F)(F)F)c3)c2N)cc1	-2	-9	5	7	51*	-8	2%
C=CCn1c(SCC(=O)c2ccc(O)c(O)c2)nnc1-c1cccnc1	2	-4	2	-22	72*	13	-7%
CCN(CC)C(=O)Oc1ccc2c(=O)c(-c3ccc(OC)cc3)coc2c1	20	-17	-6	?	1	-77	.
Cc1ccccc1NC(=O)C1CCCN1S(=O)(=O)c1cccnc1 (stereo unspecified)	.	.	.	.	0	.	.
CCN(CC)C(=O)c1ccc2c(c1)NC(=O)C(C)(C)O2	.	.	.	.	-9	.	.
COc1ccc(NC(=O)N(CCCN(C)C)Cc2cc3cc(OC)ccc3[nH]c2=O)cc1	1	0	0	14	4	-11	.
CC(=O)N(C)c1ccc(N=Nc2c(C)[nH]n(C(N)=S)c2=O)cc1	51*	-15	-13	32	80*	-27	-6%
Cn1c(SCC(=O)c2ccccc2)nnc1-c1ccncc1	4	15	2	6	-6	-10	.
O=C(NC1CCCCC1)c1ccc(S(=O)(=O)NCc2ccco2)cc1	.	-1	-1	-11	55*	11	-7%
